In the library only some 1.8% were active in any assay of this set; here they are far more common.
TRPML1 ag: qHTS for Agonists of the Human Mucolipin Transient Receptor Potential 1 (TRPML1) | Mucolipin-1 (Homo sapiens), Q9GZU1 | TRPML1-expressing cells, Ca2+ dye fluorescence, FDSS | activation, % (concentration not given with the values) | 410,000 compounds, 0.12% hits | AID 624414, 2012; in the data active = activation above about 50%; inconclusive = mostly about 30% to 49%
Target sequence (Q9GZU1 whole entry, looked up): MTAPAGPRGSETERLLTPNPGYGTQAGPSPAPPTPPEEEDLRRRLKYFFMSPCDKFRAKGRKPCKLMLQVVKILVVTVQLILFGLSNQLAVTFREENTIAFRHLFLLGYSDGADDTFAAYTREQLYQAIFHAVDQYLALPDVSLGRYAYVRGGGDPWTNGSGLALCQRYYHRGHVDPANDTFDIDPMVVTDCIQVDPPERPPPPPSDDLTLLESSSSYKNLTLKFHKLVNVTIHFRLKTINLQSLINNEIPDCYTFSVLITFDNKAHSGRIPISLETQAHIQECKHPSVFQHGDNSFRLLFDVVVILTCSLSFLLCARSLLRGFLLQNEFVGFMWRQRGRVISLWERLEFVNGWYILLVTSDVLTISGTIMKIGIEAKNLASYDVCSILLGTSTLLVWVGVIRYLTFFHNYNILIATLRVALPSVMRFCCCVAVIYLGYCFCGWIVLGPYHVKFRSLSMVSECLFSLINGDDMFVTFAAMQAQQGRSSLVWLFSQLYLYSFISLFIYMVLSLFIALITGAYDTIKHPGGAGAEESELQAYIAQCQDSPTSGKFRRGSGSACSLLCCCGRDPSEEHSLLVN
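Tet-induced TRPML1-DL cells, 1,500 per well, cultured overnight, were loaded with a no-wash Ca2+ dye for 45–90 min. Calcium fluorescence was recorded on the FDSS for 110 s after compound addition, before the EC80 agonist (4 uM 54-4) was added.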
TRPML1 inh: qHTS for Inhibitors of the Human Mucolipin Transient Receptor Potential 1 (TRPML1); Mucolipin-1 (Homo sapiens), Q9GZU1; TRPML1-inducible cells, Ca2+ dye fluorescence, FDSS; hits give low values; inhibition of EC80 agonist-evoked calcium signal; activity change, negative = inhibition, % (test concentration not listed); 390,000 compounds, 0.02% hits; in the data active = activity change below about -50%; inconclusive = between about -30% and that limit;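 note: stimulus is agonist 54-4 at its EC80 concentration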
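Tet-induced TRPML1-DL cells loaded with Ca8 no-wash calcium dye were read kinetically on FDSS. Compound addition was followed by EC80 agonist 54-4 (4 uM final); inhibition was read over 110 s.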
GLP1R inv ag: qHTS of GLP-1 Receptor Inverse Agonists (Inhibition Mode). Glucagon-like peptide 1 receptor (Homo sapiens), P43220. HEK293 GLP-1R CRE-luciferase, luminescence, 24 h; GLP-1R form is constitutively active. Potency, µM (top dose mostly 38.3 µM), hits mostly inhibitors. 410,000 compounds, 1.6% hits. AID 624417, 2012; note: nearly all actives have a fitted effect of over 55% in size
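Constitutively active GLP-1R drives a cAMP-responsive luciferase in stably transfected HEK293 cells; test compounds are added after overnight (12 h) attachment and left 24 hr, and signal loss in luminescence marks inhibition.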
HEK293 tox: qHTS of GLP-1 Receptor Inverse Agonists: Cytotox Screen. HEK293 cAMP-luciferase reporter cells, luminescence, 24 h. Potency, µM (highest dose often 38.3 µM), actives largely listed as inhibitors. 410,000 compounds, 0.13% hits. AID 624418, 2012;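 note: loss of luciferase light is scored as toxicity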
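Quantitative HTS format, 1536 wells, 200 cells/uL seeded. Compounds: 23 nL, 24 h, 37 °C. Detection: luciferase reagent, luminescence at 12 min RT; decreased signal taken as cytotoxic.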
GLP-1R agonist: qHTS of GLP-1 Receptor Agonists; 380,000 compounds, 0.007% hits; AID 624172, 2012; Glucagon-like peptide 1 receptor (Homo sapiens), P43220; HEK293 GLP-1R CRE-luciferase, luminescence, 4-6 h; cells express a hypersensitive GLP-1R form; Potency, µM (series often up to 45.6 µM), most hits filed as activators
A number is an active result; - = inactive; ? = inconclusive; . = no result given. Unless noted, calls come from the whole dose curve; as a rule, active = well fitted curve in the direction sought with a large enough effect; inconclusive = small, poorly fitted or top-dose-only effect, or another doubt; inactive = no such curve, though single readings can be large; an effect the other way counts as inactive or inconclusive.

SMILES | TRPML1 ag | TRPML1 inh | GLP1R inv ag | HEK293 tox | GLP-1R agonist
O=C(c1ccc(N2CCCC2)c([N+](=O)[O-])c1)N1CCN(S(=O)(=O)c2ccc(Cl)cc2)CC1 | - | - | 10µM | - | -
COc1ccc2sc(-c3ccccc3OC)c(-c3ccc(OC)nc3)c2c1 | - | - | ? | - | -
COc1ccc(-c2c(C3C4C=CCCC4(C)C(=O)N3Cc3ccccc3)ccc3ccccc23)cc1OC (configuration not stated) | - | - | . | . | .
CC1(c2ccccc2)NC(=O)N(CC(=O)Nc2ccc(Cl)c(S(=O)(=O)N3CCCCC3)c2)C1=O (configuration not stated) | - | - | ? | - | -
CC(O)CNCCCOc1ccc(Cl)cc1C(C)(C)C (configuration not stated) | - | - | 1.6µM | ? | -
O=S(=O)(Nc1ccc2oc3c(c2c1)CCCC3)c1cc(Cl)ccc1Cl | - | - | 11µM | - | .
Cc1cc(C)cc(OCC(=O)NNC(=O)c2ccccn2)c1 | - | - | 12.6µM | ? | -
CCCCCCC(O)(c1ccc(OC)cc1)C(CN1CCOCC1)c1ccccc1 (configuration not stated) | - | - | ? | ? | -
N#CC1(Cc2ccc(Cl)cc2)c2ccccc2C=CN1C(=O)c1ccccc1 (configuration not stated) | - | - | 7.9µM | - | -
CC1CCN(c2ccccc2NC(=S)NC(=O)c2ccco2)CC1 | - | - | 10µM | ? | -
CC(=O)C[n+]1cccc2cc(Cl)ccc21 | - | . | . | . | .
Cc1ccc(C(=O)Nc2cccc(C(=O)NCc3ccccc3)c2)cc1 | - | - | 13µM | - | -
CC1(c2ccccc2)NC(=O)N(CC(=O)Nc2ccc3c(c2)CCC3)C1=O (configuration not stated) | - | - | 10µM | - | -
CCCCN1C(=O)/C(=C/C=C2/CC(C)(C)CN2C)SC1=S | 53 | - | ? | - | -
CCN(CC)c1cc(C)c2cc(NC(=O)/C=C/c3cc(OC)c(OC)c(OC)c3)ccc2n1 | - | - | 11µM | ? | .
Cc1c(C(=O)Nc2cccc(F)c2)sc2nc(-c3cc4ccccc4oc3=O)[nH]c(=O)c12 | - | - | - | - | .
COc1ccc(C(=O)c2sc3nc(C)cc(-c4cccs4)c3c2N)cc1OC | 52 | - | - | - | -
Cc1ccc(F)c(C2C3C=CCC(C)C3C(=O)N2Cc2ccccc2)c1 (configuration not stated) | - | - | . | . | .
COc1ccccc1CNc1nc(NC(C)C)nc2ccsc12 | - | . | ? | ? | -
C/C(CCc1oc2ccc(Cl)cc2c1-c1ccc(C)o1)=N\O | - | - | ? | - | -
COc1cccc(NC(=O)Nc2nc(SC)ns2)c1 | - | - | ? | - | -
CCN1CCN(c2ccc(S(=O)(=O)N3CCCCC3)cc2NC(=O)/C=C/c2ccc([N+](=O)[O-])cc2)CC1 | - | - | ? | ? | -
COC(=O)C1CC1[C@H](NC(=O)c1cccnc1)c1ccccc1 (some centres not stated) | - | - | . | . | .
O=[N+]([O-])c1ccc2c(c1)C(N1CCN(CCO)CC1)Cc1ccc(F)cc1S2 (configuration not stated) | - | . | ? | - | -
CCn1c(=O)cc(SCC(=O)NCc2ccccc2OC)c2ccccc21 | - | - | - | - | .
SMILES | TRPML1 ag | TRPML1 inh | GLP1R inv ag | HEK293 tox | GLP-1R agonist
CC(C)c1ccc(NC(=O)CCn2c(=O)c3cccn3c3ccccc32)cc1 | - | - | ? | - | .
Cc1ccc(-n2ncc3c(NC4CCCCC4)ncnc32)cc1 | - | - | 10µM | - | .
COc1cccc(CNc2nc(NC(C)C)nc3ccsc23)c1OC | - | . | 11.2µM | ? | -
COC(=O)c1nc(N2CCN(S(=O)(=O)c3ccc(C)cc3)CC2)c2ccccc2n1 | - | . | . | . | .
O=C(c1ccc(Cl)c([N+](=O)[O-])c1)N1CCN(c2ccccn2)CC1 | - | - | - | - | -
CN(C)CC/C=C1\c2ccccc2Sc2cc(F)c(Cl)cc21 | - | - | 7.94µM | ? | -
CCOC(=O)c1c(NC(=S)N2CCCCC2)sc2c1CCN(C(=O)OCC)C2 | - | - | ? | ? | -
Cc1ccc(OCC(=O)N2CC3(C)CC2CC(C)(C)C3)cc1 (configuration not stated) | - | - | 10µM | - | -
CCCN1C(=O)C(Cc2nc3ccccc3c(=O)n2CC)c2cc(Br)ccc21 (configuration not stated) | - | - | - | - | .
COc1cc(NC(=O)c2noc3c2CC(C(C)(C)C)CC3)cc(OC)c1OC (configuration not stated) | - | - | - | - | .
CCOc1c2c(c(-c3ccc4c(c3)OCO4)c3cc(OC)c(OC)cc13)C(=O)OC2 | - | . | . | . | .
COc1ccccc1N=Nc1c(C)[nH]n(-c2ccccc2)c1=O | - | - | - | - | -
COc1ccc(CC(=O)N2CC3(C)CC2CC(C)(C)C3)cc1 (configuration not stated) | - | - | 11µM | - | -
Cc1cccc(-n2cc(-c3ccccc3)c3c(NC(C)C)ncnc32)c1 | - | - | ? | - | .
CCOC(=O)/C(=C/C=C1\Sc2cc(C)c(C)cc2N1CC)C(C)=O | 89.8 | - | - | - | -
CC(NC(=O)c1ccc(F)cc1)c1ccc2c(c1)CCCC2 (configuration not stated) | - | - | 10µM | - | -
CCN(CC)CCCNC(=O)c1ccc(S(=O)(=O)Nc2ccc(C)c(C)c2)cc1 | - | - | 7.94µM | - | -
Cc1[nH]n(-c2ccccc2)c(=O)c1/C=N/N1C(=O)c2cccc3cccc(c23)C1=O | - | - | 13µM | ? | -
O=C(Cn1cc(SCc2cccc(C(F)(F)F)c2)c2ccccc21)N1CCCCCC1 | - | - | 7.94µM | - | .
CCOC(=O)c1cnc(-n2nc(C)cc2C)nc1NC1CCCC1 | - | - | 2.5µM | ? | -
O=C(CS(=O)(=O)c1ccccc1)Nc1ccc(Cl)cn1 | - | - | - | - | -
CC1=C(c2ccc(Cl)cc2)S(=O)(=O)NC1=NCCCN1CCN(c2cc(C)ccc2C)CC1 | - | - | ? | - | .
COc1cccc(NC(=O)NCc2ccccc2F)c1 | - | - | - | - | -
Cc1ccc(CSc2cn(CC(=O)N3CCCCC3)c3ccccc23)cc1 | - | - | 10µM | - | .
S=C(NN=C(c1ccccc1)c1ccccn1)N(Cc1ccccn1)Cc1ccccn1 | - | - | - | ? | -
CCn1cc(C(=O)NCc2ccc(C)cc2)c(=O)c2cc(S(=O)(=O)N3CCCCCC3)ccc21 | - | - | - | - | .
O=C(CCSCc1cnn(-c2ccccc2)c1-n1cccc1)NCc1ccccc1Cl | - | - | ? | - | .
COc1ccccc1CNc1cc(-c2ccccc2)nc2nncn12 | - | - | - | - | .
CC(C)=CCC[C@H](C)C[C@@H]1Cc2[nH][nH]c(=O)c2[C@H](c2ccc(Cl)cc2)O1 | - | . | ? | - | -
